# High-throughput results deposited in PubChem BioAssay by National Center for Advancing Translational Sciences (NCATS).
# TRHR enhancer: qHTS for Small Molecule Agonists and Allosteric Enhancers of Human TRH Receptor: Primary Screen for Enhancers; Thyrotropin-releasing hormone receptor (Homo sapiens), P34981; TRHR cells, fluo-8 calcium fluorescence, EC20 TRH enhancement; enhancement, % at 2 µM; 360,000 compounds, 0.66% hits; in the data active means enhancement above about 30%; further: 0% is about no effect
#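 Enhancer read-out: after compound pinning and an initial kinetic agonist-mode read, an EC20 of TRH (10 nM final) was injected and fluo-8 calcium signal (Ex 480/Em 530) followed at 1 s/cycle for 100 cycles in TRHR-expressing cells.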
# D1 agonist: Allosteric Agonists of the Human D1 Dopamine Receptor: qHTS | HEK293 T-REx D1 cells, calcium flux, agonist mode | activation, % at 2 µM | 360,000 compounds, 1% hits | AID 504660, 2011; further: 0% is about no effect
# Target sequence (P21728 whole entry, looked up): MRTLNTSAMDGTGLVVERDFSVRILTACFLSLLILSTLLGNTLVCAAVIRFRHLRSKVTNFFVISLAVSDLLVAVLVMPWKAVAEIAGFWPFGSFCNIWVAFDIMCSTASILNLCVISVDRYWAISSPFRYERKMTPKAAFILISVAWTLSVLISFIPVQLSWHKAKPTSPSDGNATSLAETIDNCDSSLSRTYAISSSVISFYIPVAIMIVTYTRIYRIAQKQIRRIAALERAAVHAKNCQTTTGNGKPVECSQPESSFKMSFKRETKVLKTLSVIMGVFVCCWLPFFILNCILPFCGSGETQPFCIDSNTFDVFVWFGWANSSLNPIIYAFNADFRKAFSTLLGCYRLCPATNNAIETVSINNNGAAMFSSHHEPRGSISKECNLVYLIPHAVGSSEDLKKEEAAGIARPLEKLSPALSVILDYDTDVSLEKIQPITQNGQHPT
#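 Inducible HEK293 T-REx D1 cells, force-coupled to calcium signalling, were plated at 4000 cells/well with tetracycline and held overnight at 30 C. After no-wash calcium dye loading, compound-evoked calcium rise over 180 s flagged agonists.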
# D1 potentiator: Potentiators of Human D1 Dopamine Receptor: qHTS; potentiation, % at 10 µM; D(1A) dopamine receptor (Homo sapiens), P21728; 360,000 compounds, 0.036% hits; AID 504651, 2011; HEK293 TREx D1 cells, calcium flux, dopamine EC20 potentiation; in the data active means potentiation above about 30%; further: 0% is about no effect
# GRP78 ERSR act: qHTS for Inducers of the Endoplasmic Reticulum Stress Response (ERSR) in Human Glioma: qHTS. U87-MG GRP78 promoter luciferase reporter, 16 h. Potency, µM, without a hit: at the highest dose activation, actives largely listed as activators. 420,000 compounds, 0.02% hits. AID 602332, 2012; active means well fitted activation curve with a large enough effect; inconclusive means small, poorly fitted or top-dose-only effect; inactive means no such curve, though single readings can be large or run the other way; further: potency means the concentration at half of the fitted maximal effect; series mostly up to about 76 µM; % of control where 0% means no effect; nearly all actives have a fitted effect of over 35% in size
#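 Stably transfected U87-MG glioma cells carrying a GRP78-based luciferase sensor; 16 h compound incubation. Luminescence end-point read 10 min after Bright-Glo addition at room temperature.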
# D1 antagonist: Antagonist of Human D 1 Dopamine Receptor: qHTS; D(1A) dopamine receptor (Homo sapiens), P21728; HEK293 TREx D1 cells, calcium flux, dopamine EC80; active compounds read low; activity change, negative = inhibition, % at 10 µM; 360,000 compounds, 3.2% hits; in the data active means activity change below about -30%; further: on the % scale 0 is the no-effect control and ±100 the full control effect
#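 Calcium flux readout: force-coupled, inducible Hek293 Trex D1 line, cells induced overnight at 30 C with tetracycline, dye-loaded 30–90 min at RT. Antagonism scored against EC80 dopamine challenge given 180 s after compound.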
# TRHR agonist: qHTS for Small Molecule Agonists and Allosteric Enhancers of Human TRH Receptor: Primary Screen for Agonists; activation, % at 2 µM; Thyrotropin-releasing hormone receptor (Homo sapiens), P34981; TRHR cells, calcium flux fluo-8, FDSS agonist mode; AID 493084, 2011; 360,000 compounds, 0.18% hits; further: 0% is about no effect
#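 In this calcium-flux screen, cells bearing human TRHR are dye-loaded with fluo-8, baselined for 10 cycles, then exposed to library compounds; positive kinetic calcium responses during the agonist phase mark hits, with TRH as control.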
# * = called active by the depositor; ? = inconclusive; . = no result given. Sampled rows, rich in hits. Any-hit rate of the full collection: about 4%. Unless noted, no stated cut-off is given here; in the data, active means activation above about 30%; inactive means the rest.
SMILES,TRHR enhancer,D1 agonist,D1 potentiator,GRP78 ERSR act,D1 antagonist,TRHR agonist
O=C(Nc1ccccc1F)C1CCCN(S(=O)(=O)c2ccccc2)C1 (stereo unspecified),3.4,4.3,-0.4,-3.3%,3.6,-0.8
O=C(Nc1cccc(F)c1)N1CC2(CCN(S(=O)(=O)c3ccccc3)CC2)C1,.,.,.,-2.1%,.,.
Cc1ccnc(NS(=O)(=O)c2ccc(NC(=O)C3CC=CCC3C(=O)O)cc2)n1 (stereo unspecified),1.1,2.0,0.8,-3.1%,-89.2*,0.2
CCc1ccc(NC(=O)c2cc(=O)c3ccc(C)c(C)c3o2)cc1,9.3,2.6,0.1,-4.7%,-6.0,0.3
CCOC(=O)C1CCN(C(=O)Cn2ncc3c4ccccc4n(Cc4ccc(F)cc4)c3c2=O)CC1,-5.2,0.1,0.5,39.8µM*,9.2,-0.9
COC(=O)Nc1ccc(SCC(=O)c2ccc(Cl)cc2)cc1,-3.0,1.9,2.1,1.7%,-31.7*,0.5
CC(NC(=O)CN1C(=O)NC2(CCc3ccccc32)C1=O)c1ccc2c(c1)OCCO2 (stereo unspecified),0.4,-0.7,-2.8,-3.2%,-42.5*,-0.5
O=C(Nc1cccc2ccccc12)/C(=C/c1cccc([N+](=O)[O-])c1)NC(=O)c1cccs1,33.8*,0.8,-3.8,-2.1%,6.6,-0.3
CC1N(C(=O)N2CCOCC2)CCN1S(=O)(=O)c1ccc(Cl)cc1 (stereo unspecified),7.7,3.5,6.5,-1.9%,0.8,0.0
COC(=O)c1ccc(NC(=O)c2nc(S(=O)(=O)Cc3cccc(C)c3)ncc2Cl)cc1,6.1,-0.1,9.5,-18.6%,32.4,-0.5
CCc1ccc(Nc2cc(C(=O)NCCCN3CCOCC3)c3ccccc3n2)cc1,10.9,50.7*,-6.5,-3.1%,-26.2,-0.5
CCNc1ccccc1CP(=O)(c1ccccc1)c1ccccc1O (stereo unspecified),4.8,35.2*,-6.2,-4.3%,-0.7,18.3
CCc1nnc(SCc2cc(C)ccc2C)c2cc3sc(C)cc3n12,-1.0,1.1,2.9,-2.2%,-7.6,-0.4
COc1cc(NC(=S)N2CCN(C(c3ccccc3)c3ccccc3)CC2)cc(OC)c1,2.2,4.7,2.1,-5.8%,-32.4*,0.9
O=C(Nc1ccc(F)c(Cl)c1)Nc1csc2ccccc12,-9.8,14.2,-9.6,-6.0%,-33.3*,0.4
Cc1ccc(-n2cc(-c3ccccc3)c3c(=O)[nH]cnc32)cc1,-5.4,0.9,-19.1,-0.9%,-66.1*,-0.3
CC[C@H](C)[C@H](NC(=O)[C@H](CO)NC(=O)[C@H](CC(N)=O)NC(=O)[C@H](CC(C)C)NC(=O)[C@H](Cc1ccc(O)cc1)NC(=O)[C@H](CCCCN)NC(=O)[C@H](CCCCN)NC(=O)[C@@H](NC(=O)[C@H](C)NC(=O)[C@H](CCSC)NC(=O)[C@H](CCC(N)=O)NC(=O)[C@H](CCCCN)NC(=O)[C@H](CCCNC(=N)N)NC(=O)[C@H](CC(C)C)NC(=O)[C@H](CCCNC(=N)N)NC(=O)[C@@H](NC(=O)[C@H](Cc1ccc(O)cc1)NC(=O)[C@H](CC(N)=O)NC(=O)[C@H](CC(=O)O)NC(=O)[C@@H](NC(=O)[C@H](Cc1ccccc1)NC(=O)[C@@H](NC(=O)[C@H](C)NC(=O)[C@H](CC(=O)O)NC(=O)[C@H](CO)NC(=O)[C@@H](N)Cc1c[nH]cn1)C(C)C)[C@@H](C)O)[C@@H](C)O)C(C)C)C(=O)N[C@@H](CC(C)C)C(=O)N[C@@H](CC(N)=O)C(=O)O,.,.,.,-4.1%,.,.
COCCNC(=O)Cn1cc(/C=C(\C#N)C(=O)NC2CCCC2)c2ccccc21,-16.8,1.4,32.9*,?,-4.0,-0.4
O=C(NCC(c1cccs1)N1CCOCC1)c1cc(F)cc(F)c1 (stereo unspecified),.,.,.,-1.3%,.,.
COc1ccc(S(=O)(=O)N2CCCCC2C(=O)O)cc1 (stereo unspecified),-9.1,0.6,-8.9,-1.7%,-12.8,-1.1
Cc1cc(C(=O)Nc2cnc3ccccc3c2)ccc1[N+](=O)[O-],3.8,0.6,0.1,-1.5%,-60.1*,-0.3
CCn1cc(C(=O)NCCc2ccc(OC)cc2)c(=O)c2ccc(C)nc21,12.8,-0.3,0.8,-2.0%,-3.9,-1.0
CCOC(=O)C1CCN(C(=O)Cn2c(=O)oc3cc(S(=O)(=O)N4CCC(C)CC4)ccc32)CC1,2.9,11.7,0.8,-1.1%,-38.8*,-1.6
CC(C)(C)c1ccc(C(=O)CCCSC2=C(C#N)C(c3ccco3)C3=C(CCCC3=O)N2)cc1 (stereo unspecified),0.7,5.5,-3.2,-3.4%,-10.2,-0.4
Cc1cc(C)n2nc(SCC(=O)Nc3ccc(S(=O)(=O)N(C)C)cc3)nc2n1,1.1,5.1,-2.5,-3.2%,-39.1*,-0.4
SMILES,TRHR enhancer,D1 agonist,D1 potentiator,GRP78 ERSR act,D1 antagonist,TRHR agonist
Cc1cc(C)cc(Nc2cc(C(=O)NC3CCC(C)CC3)c3ccccc3n2)c1 (stereo unspecified),33.1*,1.7,-2.0,1.5%,8.3,0.4
COC(=O)C1(C)CN(S(=O)(=O)c2ccc(C)cc2)c2cc(OC)ccc2C1=O (stereo unspecified),1.0,7.7,2.6,-3.5%,1.8,0.2
COc1ccc(Cl)cc1NC(=O)NCc1ccc2c(c1)OCO2,-3.1,10.2,-10.8,-4.2%,-32.7*,0.1
CCOC(=O)c1ccc(NC(=S)N(CCCN2CCN(CC)CC2)Cc2cccs2)cc1,5.8,49.0*,-7.3,2.5%,-29.7,-0.1
COc1ccc(S(=O)(=O)N2CCN(CCOc3ccccc3Cl)CC2)cc1OC,0.6,6.1,-14.4,-1.5%,-50.9*,-0.3
Cc1[nH]c2ccccc2c1/C=C/c1nc2ccccc2c(=O)n1-c1cccc([N+](=O)[O-])c1,0.2,-1.0,-9.8,-1.9%,-36.7*,-0.6
COc1ccc(N2CCN(C(=O)CCc3c(C)nc4cc(-c5ccc(OC)cc5OC)nn4c3C)CC2)cc1,-13.0,1.5,-1.4,-3.9%,2.4,0.1
COc1cccc(Cn2ncc3c4sc(B(O)O)cc4n(C)c3c2=O)c1,26.7,13.7,-2.6,.,19.6,0.2
CCNc1nc(CN2CCCCC2)nc2scc(-c3ccccc3)c12,3.7,2.7,-7.8,-0.5%,-37.6*,-0.1
O=C(NC1CC2CCCC(C1)N2Cc1ccccc1)c1ccc([N+](=O)[O-])cc1 (stereo unspecified),2.8,4.4,0.8,-2.0%,-56.6*,-0.3
Cc1c(C(=O)NCC(C)(C)N2CCOCC2)cnn1-c1nccc(-c2cccs2)n1,.,.,.,-0.8%,.,.
CS(=O)(=O)c1ccc(C(=O)Nc2ccc(N3CCCCC3)cc2)c(Cl)c1,3.4,3.5,-1.3,-3.3%,6.4,0.0
Cc1ccsc1CN(C(=O)COc1ccc(Cl)cc1)C1CCS(=O)(=O)C1 (stereo unspecified),-4.0,3.0,-1.2,.,3.2,0.4
O=C(COc1ccc(F)cc1)Nc1ccc(-n2cnnn2)cc1,-2.0,4.3,-11.6,-4.3%,-35.7*,-0.1
Cc1noc(C)c1CSCC(=O)Nc1nc2c(F)cc(F)cc2s1,-5.1,20.4,.,1.6%,-13.7,0.5
CN(CCC#N)c1ccc(/C=C(\C#N)c2ccccn2)cc1,1.2,4.5,-4.9,-10.1%,-19.3,-0.4
COC(=O)C1CCCCN1C(=O)c1cc(COc2cccc3cccnc23)on1 (stereo unspecified),-0.6,1.2,1.4,-5.2%,-2.1,-0.8
O=C(NC1CC2CCCC(C1)N2C(=O)Nc1cccc(F)c1)C1CC1 (stereo unspecified),1.8,1.0,0.8,-1.3%,-7.2,0.3
